PubChem BioAssay AID932 (The Scripps Research Institute Molecular Screening Center, 2007)
In all, about 200,000 compounds went through this assay and about 5,100 (2.5%) were called active. The sample as a whole holds a higher share of actives than the screen did. A number with no mark means an inactive call.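 The calls were made as follows: active = activation above the screen-wide mean activation plus 3 SD (cut at about 130% in these data); inactive = the rest.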 Where a SMILES comes first, the peptide text is derived from it. [ ]: non-standard residue; d: D form. ξ: configuration not given here. ξM = CSCCC(N)C(=O)O

Test: STAT1 signaling activators, primary screen, cell-based, HTS, luciferase reporter (AID 932);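 also: raw ratio to IFN-gamma control signal so 100% means no change and 0% no light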
Conditions: NIH 3T3 STAT1-luciferase reporter, IFN-gamma, luminescence; at 5.5 µM; hits give high values; 100% = IFN-gamma alone, no compound

`OCCC1CN(Cc2cnc(-c3ccccc3)s2)CCN1CCc1ccccc1` (configuration not stated) and `CC(=O)Nc1ccc(CN2CCN(Cc3ccc(F)c(F)c3)C(CCO)C2)cc1` (configuration not stated) are the same in activation (% of control): 100% for the first, 100% for the second.

Going from `OCCNc1nc2ccccc2[nH]1` to `CCCNC(=O)c1ccc(Cl)c(Cl)c1`, the activation (% of control) falls from 104% to 98.4%.

First: COc1cccc(/C(C)=N/Nc2ncc(Cl)cc2Cl)c1
Second: CCOc1cccc(C(=O)Nc2cccnc2)c1
The activation (% of control) of the first is higher: 126% for the first, 101% for the second.

Compared with `C/C(=N\Nc1nc(Nc2ccccc2)nc(N2CCOCC2)n1)c1cccs1`, `Nc1nc(NCCCN2CCOCC2)nc(Nc2ccccc2)c1[N+](=O)[O-]` is higher in activation (% of control): 92.8% for the first, 103% for the second.

Going from `Cc1c(Cl)cnc(NC(=O)COC(=O)c2ccc(S(=O)(=O)NCc3ccco3)cc2)c1Cl` to `O=C(NC1CCC(O)CC1)c1ccc(S(=O)(=O)NCc2ccco2)cc1` (configuration not stated), the activation (% of control) falls from 101% to 93.2%.

Compared with `C/C(=N\NS(=O)(=O)c1ccc(Br)cc1)c1cccs1`, `O=C(O)c1ccc(NC(=O)c2cccs2)cc1` is higher in activation (% of control): 95.4% for the first, 98.1% for the second.

Compared with `COc1cccc(CNC(=O)CCN2C(=S)NC(C)(C)CC2C)c1` (configuration not stated), `COC(=O)CSc1nc(C)c2ccc(OC)cc2n1` is higher in activation (% of control): 100% for the first, 108% for the second.

First: Cc1nn(C)c(C)c1CN(C(=O)CCc1nnc(Cc2c[nH]c3ccccc23)o1)C(C)C
Second: CN=c1scc(-c2cc(OC)ccc2OC)n1/N=C/c1c(C)[nH]c2ccccc12
The activation (% of control) of the first is lower: 99.9% for the first, 112% for the second.

First: CCN(CC)c1ccc(C(=O)c2cnc(/N=C/N(C)C)s2)cc1
Second: C=CCN(c1ccc(Cl)cc1)S(=O)(=O)c1cccc(C(=O)OCC(=O)N(C)C)c1
The activation (% of control) of the first is higher: 118% for the first, 97.2% for the second.

First: COc1nc(-c2ccc(Cl)cc2)ccc1-c1noc(-c2cccs2)n1
Second: c1ccc(-c2noc(-c3cccs3)n2)nc1
The activation (% of control) of the first is higher: 108% for the first, 104% for the second.

First: O=c1oc(-c2ccco2)nc2sc3c(c12)CCCCC3
Second: COc1ccc(N/N=C2/CCCCC2=O)cc1
The activation (% of control) of the first is higher: 110% for the first, 105% for the second.

Going from `Cc1c(Br)ccc(NC(=O)COc2ccccc2C(N)=O)c1C` to `Cc1ccccc1NC(=S)NNC(=O)c1cccc(Br)c1`, the activation (% of control) rises from 97.9% to 104%.

First: Cc1cc(NS(=O)(=O)c2ccc(NC(=O)c3cccc(OC(F)F)c3)cc2)nc(C)n1
Second: CCC(=O)Oc1cccc(C(=O)Nc2ccc(-c3nnc(-c4ccco4)o3)cc2)c1
The activation (% of control) of the first is higher: 105% for the first, 104% for the second.

First: CCOC(=O)C1(Cc2ccc(Cl)cc2)CCN(C(=O)C2=NNC(=O)CC2)CC1
Second: CCOC(=O)C1(CCOC)CCN(Cc2ccc(C(=O)OC)cc2)CC1
The activation (% of control) of the first is lower: 96.4% for the first, 106% for the second.

Going from `CCOC(=O)C1(CCOc2ccccc2)CCN(C(=O)c2cncs2)CC1` to `CCn1cc(CN2CCCC(CNS(=O)(=O)Cc3ccccc3)C2)cn1` (configuration not stated), the activation (% of control) falls from 99.2% to 89.7%.

First: O=c1cc(CO)oc(C(Nc2cccc(C(F)(F)F)c2)c2ccccn2)c1O (configuration not stated)
Second: O=C(NCc1ccccn1)c1cc(Br)ccc1Cl
The activation (% of control) of the first is lower: 99.4% for the first, 104% for the second.

Compared with `CCOC(=O)c1cc(NC(=O)c2cccnc2)cc(C(=O)OCC)c1`, `CC(C)C(=O)Nc1cccc(C(=O)Nc2ccc3c(c2)OCO3)c1` is higher in activation (% of control): 96.5% for the first, 120% for the second.

Going from `O=C(N1CCCC1)C12CC3CC(C1)CC(C(=O)N1CCCC1)(C3)C2` to `COc1ccc(C(=O)C2CCCN(C(=O)c3cc4nc(C)cc(C)n4n3)C2)cc1F` (configuration not stated), the activation (% of control) falls from 99.8% to 95.3%.

Compared with `Cc1c(C(=O)NCc2ccccc2)cnn1-c1ccccc1`, `Cc1ccc(Oc2cnn(-c3ccccc3)c(=O)c2Br)cc1` is higher in activation (% of control): 101% for the first, 108% for the second.

Going from `Cn1ncc(N2CCN(S(=O)(=O)c3ccc(Br)cc3)CC2)c(Cl)c1=O` to `O=c1c(Cl)c(NC2CC2)cnn1-c1ccccc1`, the activation (% of control) falls from 110% to 108%.

Going from `COc1cc(C)c(Cl)cc1S(=O)(=O)n1ccnc1` to `Cc1ccc(-n2nc(C)c(/C=N/NC(=O)c3cccs3)c2Cl)cc1`, the activation (% of control) rises from 92.5% to 106%.

Compared with `COCCNc1nc(N)c([N+](=O)[O-])c(NCCO)n1`, `NC(N)=N/N=C/c1ccc(Cl)c([N+](=O)[O-])c1` is lower in activation (% of control): 114% for the first, 93.6% for the second.

Compared with `Cc1nn(-c2ccccc2)c(NC(=O)c2cccs2)c(-c2ccc(Cl)cc2)c1=O`, `Cc1ccc(NC(=S)NC(=O)c2ccc(-c3ccccc3)cc2)c(C)c1` is lower in activation (% of control): 107% for the first, 92% for the second.

Going from `CC(C)N1CCC(NC(=O)Nc2ccccc2)CC1` to `CC(C)(C)NS(=O)(=O)c1ccc(NC(=O)NC2CCCCC2)cc1`, the activation (% of control) rises from 95.4% to 103%.

Going from `COc1ccccc1-c1nnc(NC(=O)c2ccc3ncsc3c2)o1` to `COc1ccc(OCC(=O)NNC(=O)c2cccc(C)c2)cc1`, the activation (% of control) falls from 122% to 103%.

First: O=C(CC(=O)N/N=C\c1ccc(F)cc1)NCCc1ccccc1
Second: O=C(O)/C=C\C(=O)Nc1ccc(OCc2ccccc2)cc1
The activation (% of control) of the first is lower: 100% for the first, 120% for the second.

Going from `O=C(NNC(=O)C1C2CCC(C2)C1C(=O)O)c1ccc(Cl)cc1` (configuration not stated) to `CC(C)(C)OC(=O)N/N=C/c1ccc(C(=O)O)cc1`, the activation (% of control) falls from 110% to 104%.

First: Cc1ccccc1NC(=O)NNC(=O)OC(C)(C)C
Second: Cc1ccc(C)c(NC(=S)NNC(=O)c2csc(C)c2)c1
The activation (% of control) of the first is higher: 103% for the first, 97.8% for the second.

Going from `COc1ccc(-n2nc3c(c2NC(=O)c2ccc(N4C(=O)CCC4=O)cc2)CSC3)cc1` to `COc1ccc(-c2nnc3ccc(SCc4ccccc4)nn23)cc1`, the activation (% of control) falls from 96.7% to 96.5%.

Compared with `Cc1ccc(NC(=S)NC(=O)c2ccc(-c3ccccc3)cc2)cc1`, `C/C(=N/Nc1ccc(Cl)cc1)c1cnnc(-c2ccccc2)n1` is higher in activation (% of control): 98.2% for the first, 99.5% for the second.

First: CCCN(C(=O)CSc1nnnn1C)c1c(N)n(Cc2ccccc2)c(=O)[nH]c1=O
Second: CCSc1nc(C)c(CCOc2cccc(C)c2)c(=O)[nH]1
The activation (% of control) of the first is lower: 101% for the first, 102% for the second.

First: CCn1ccnc1CN1CCCC(C(=O)c2ccc3c4c(cccc24)CC3)C1 (configuration not stated)
Second: Cn1c(SCC(=O)NC2CCCCC2)nnc1-c1ccc(N)cc1
The activation (% of control) of the first is lower: 89.5% for the first, 101% for the second.

First: CC(NC(=O)Nc1ccc2c(c1)OCO2)c1ccncc1 (configuration not stated)
Second: O=C(/C=C/c1ccc2c(c1)OCO2)NCc1ccc(F)cc1
The activation (% of control) of the first is lower: 97.9% for the first, 101% for the second.

First: COc1ccc(OC)c(/C=C/C(=O)OCC(=O)Nc2ccc3c(c2)OCCO3)c1
Second: COc1ccc(/C=C/C(=O)Nc2ccc3c(c2)OCCO3)cc1OC
The activation (% of control) of the first is higher: 98.4% for the first, 96.8% for the second.

Going from `CCc1c(C)sc(NC(=O)/C=C/c2ccc3c(c2)OCO3)c1C(=O)OC` to `CC(=C/c1ccccc1)/C=N/NC(=O)c1cc(C)oc1C`, the activation (% of control) rises from 96.1% to 117%.

Compared with `CCOc1ccc(-c2nnc(-c3ccco3)o2)cc1`, `O=C(N/N=C/C=C/c1ccco1)c1cccs1` is higher in activation (% of control): 93.5% for the first, 127% for the second.

Going from `Cc1ccc(C)c2[nH]c(=O)c(CCNC(=O)c3cccs3)cc12` to `COc1cc(OC)c(C(=O)OCC(=O)N2CC(=O)Nc3ccccc32)cc1OC`, the activation (% of control) falls from 102% to 97%.

First: Cc1cccc(-n2c(C)cc(/C=N/NC(N)=S)c2C)c1
Second: N#C/C(=C/c1cccc([N+](=O)[O-])c1)c1nnc2n1CCCCC2
The activation (% of control) of the first is higher: 110% for the first, 100% for the second.

First: CN(C)N(C)C(=O)C(O)(c1ccccc1)c1ccccc1
Second: CN(C)c1ccc(/C=N/Nc2cc(N3CCOCC3)nc(N3CCOCC3)n2)cc1
The activation (% of control) of the first is lower: 93.5% for the first, 104% for the second.

Work on `COC(=O)CNC(=O)C(CCSC)NC(C)=O` (configuration not stated) (Ac-[ξM]-Gly-OMe) yielded an activation (% of control) of 99.5%.

For `C/C(=N\Nc1ncc(Cl)cc1Cl)c1ccc(S(=O)(=O)NCc2ccco2)cc1`, the activation (% of control) was 131% (active).
For `C/C(=N\Nc1nc2ccccc2[nH]1)c1cccs1`, the activation (% of control) was 147% (active).
In the case of `C/C(=N\Nc1ncc(Cl)cc1Cl)c1cccs1`, the activation (% of control) is reported as 143% (active).
With `c1csc(-c2nc(-c3ccncc3)no2)c1` the activation (% of control) was 130% (active).
For `CCOC(=O)C1(Cc2ccccc2C(F)(F)F)CCN(C(=O)c2cc(C)n(C)n2)CC1`, the activation (% of control) was 131% (active).
In the case of `CCOC(=O)c1ccc(-c2ccc(C(=O)Nc3cccnc3)o2)cc1`, the activation (% of control) is reported as 132% (active).
For `CCCNC(=O)c1c(Cl)cnn1-c1ccc(C)cc1`, the activation (% of control) was 142% (active).
With `CNc1nc(Nc2ccc(C)c(Cl)c2)nc(N)c1[N+](=O)[O-]` the activation (% of control) was 142% (active).
In the case of `CC(C)c1ccc(NC(=O)NC2CCCCC2)cc1`, the activation (% of control) is reported as 180% (active).
For `Cc1nn2cc(-c3ccc(Cl)cc3)cnc2c1Br`, the activation (% of control) was 140% (active).
With `C/C(=N\NC(=O)OC(C)(C)C)c1ccc[nH]1` the activation (% of control) was 130% (active).
With `Cc1ccc(C(=O)NC(=S)Nc2ccccc2C)cc1` the activation (% of control) was 130% (active).
In the case of `Cc1cc(C(=O)NNC(=S)Nc2ccccc2C)cs1`, the activation (% of control) is reported as 130% (active).
In the case of `Cc1ccc(N/N=C2\COC(C)(C)CC2=O)cc1`, the activation (% of control) is reported as 142% (active).
For `Cc1cccc(NC(=O)/C=C/c2ccc3c(c2)OCO3)n1`, the activation (% of control) was 135% (active).
In the case of `Cc1cccc(NC(=O)Nc2ccc3c(c2)OCO3)n1`, the activation (% of control) is reported as 168% (active).
For `COc1cccc(/C=C/C(=O)Nc2ccc3c(c2)OCCO3)c1`, the activation (% of control) was 129% (active).
With `CCCCOc1ccc(-c2nnc(-c3ccco3)o2)cc1` the activation (% of control) was 130% (active).
For `COc1ccc2nc(SCc3ccccc3)nc(C)c2c1`, the activation (% of control) was 188% (active).
In the case of `CN1C(=O)/C(=C/C=C2\SCCN2C)OC1=S`, the activation (% of control) is reported as 158% (active).
With `CC(=O)Nc1ccc(/C=N/NC(=O)c2cccs2)cc1` the activation (% of control) was 136% (active).
In the case of `Cc1cccc(-n2c(C)cc(/C=N\NC(=O)c3cccs3)c2C)c1`, the activation (% of control) is reported as 140% (active).
With `C=CCNc1cnn(-c2ccc(C)cc2)c(=O)c1Cl` the activation (% of control) was 134% (active).
